# Assay results published in PubChem BioAssay (Tox21).
# Inconclusive results are not listed. Values without a mark were called inactive. Activity calls are given as the source filed them. Calls come from the whole dose curve; as a rule, active = well fitted cell-killing curve with a large enough effect in the repeat runs; inconclusive = weak or mixed curves; inactive = no such curve, though single readings can be large or run the other way.
# Test: qHTS assay to identify small molecule antagonists of the androgen receptor (AR) signaling pathway - cell viability counter screen (AID 743033; note: nearly all actives have a fitted effect of over 45% in size)
# Conditions: AR-bla HEK293 viability, CellTiter-Glo luminescence, 16 h; series mostly up to 58.5 µM; activity change, negative = cytotoxicity: at the top concentration
# Excerpt: National Center for Advancing Translational Sciences [NCATS]
# NIH Chemical Genomics Center [NCGC]
# U.S. Environmental Protection Agency [EPA]
# National Institutes of Environmental Health Sciences [NIEHS]
# National Toxicology Program [NTP]
# U.S. Food and Drug Administration [FDA]
# Androgen receptor (AR), a nuclear hormone receptor, plays a critical role in AR-dependent prostate cancer and other androgen related diseases. Endocrine disrupting chemicals (EDCs) and their interactions with steroid hormone receptors like AR may cause disruption of normal endocrine function as well as interfere with metabolic homeostasis, reproduction, developmental and behavioral functions. To identify the compounds that inhibit AR signaling, GeneBLAzer AR-UAS-bla-GripTite cell line (Invitrogen, Carlsbad, CA, USA) containing a beta-lactamase reporter gene under control of an Upstream Activator Sequence (UAS) stably integrated into HEK293 cells was used to screen the Tox21 10K compound library. The cytotoxicity of the Tox21 compound library against the AR-bla cell line was tested in parallel by measuring the cell viability using CellTiter-Glo assay in the same wells.
# Tox21 Assay Protocol Summary:
# AR-bla cells were dispensed at 2,000 cells/5 uL of assay medium per well into black wall/clear-bottom 1536-well plates using a Multidrop Combi (ThermoFisher Scientific, Waltham, MA) dispenser. After the assay plates were incubated at a 37C and 5% CO2 for 4 hr, 23 nL of compounds dissolved in DMSO, positive controls or DMSO only was transferred to the assay plate by a Pintool station (Kalypsys, San Diego, CA), followed by addition of 1 uL of agonist (R1881) in culture medium using a Bioraptr Flying Reagent Dispenser (FRD) workstation (Beckman Coulter, Indianapolis, IN, USA). The plates were incubated at a 37C and 5% CO2 for 16 h. After 1 uL of LiveBLAzerTM B/G FRET substrate was added using a Bioraptr FRD, the plates were incubated at room temperature for 2 h and fluorescence intensity was measured by an Envision plate reader (PerkinElmer, Shelton, CT). For cell viability readout that measures cytotoxicity, 4 ul/well of CellTiter-Glo reagent was added into the assay plates using a Bioraptr FRD. After 30 min incubation at room temperature, the luminescence intensity in the plates was measured using a ViewLux (PerkinElmer) plate reader.
# % is set by controls: 0 for no effect and ±100 for the full control effect.
SMILES,outcome,"activity change, negative = cytotoxicity"
CCCCCCCCCCCCCCCC(=O)OC(C)C,inactive,
OCc1cccc(Oc2ccccc2)c1,inactive,
O=c1[nH]cnc2[nH]ncc12,inactive,
CCCCCCO,inactive,
CC(C)CCCCCCCOC(=O)CCCCC(=O)OCCCCCCCC(C)C,inactive,
CC(C)c1cccc(C(C)C)c1,inactive,
NCCN1CCNCC1,inactive,
CC(C)(Oc1ccc(CCNC(=O)c2ccc(Cl)cc2)cc1)C(=O)O,inactive,
CCO[Si](CCC#N)(OCC)OCC,inactive,
NCCCCCCN,inactive,
CC1(C)NC(=O)NC1=O,,2.44% [at 78.9 µM]
C=CCCCCCCCCC(=O)O,inactive,
CC(=O)Oc1ccc(C)cc1,,2.93%
COc1cc(OC)c(C(=O)CCCN2CCCC2)c(OC)c1,inactive,
CC(CCl)OP(=O)(OC(C)CCl)OC(C)CCl (stereo not given),inactive,
O=C(OCC1CCC2OC2C1)C1CCC2OC2C1 (stereo not given),inactive,
Cc1ccc(S(=O)(=O)N=C=O)cc1,inactive,
COc1ccc(OC)cc1,inactive,
COc1ccc(C)cc1N,inactive,
CCCOC(=O)c1ccccc1,inactive,

SMILES,outcome,"activity change, negative = cytotoxicity"
COCCCN,inactive,
C=Cc1ccc(C)cc1,,2.91%
COc1ccccc1OCC(O)CO (stereo not given),inactive,
CC(=O)CCC=C(C)C,inactive,
Cc1ccc([N+](=O)[O-])cc1S(=O)(=O)O,inactive,
CC(C)(C#N)c1cc(Cn2cncn2)cc(C(C)(C)C#N)c1,inactive,
CC(=O)CC(C)(C)O,inactive,
CC(O)CC(C)(C)O (stereo not given),inactive,
CCCCOC(=O)c1ccc(N)cc1,inactive,
CC(C)(C)c1cc(Cc2cc(C(C)(C)C)c(O)c(C(C)(C)C)c2)cc(C(C)(C)C)c1O,inactive,
CN/C(=C\[N+](=O)[O-])NCCSCc1csc(CN(C)C)n1,inactive,
C[Si]1(C)O[Si](C)(C)O[Si](C)(C)O[Si](C)(C)O1,inactive,
CC(=O)OCc1ccccc1,inactive,
O=S(=O)(O)c1ccc(N=Nc2c(O)ccc3cc(S(=O)(=O)O)ccc23)cc1,inactive,
CN1C(=O)CC[C@H]1c1cccnc1,inactive,
O=S(=O)(O)c1ccccc1,inactive,
C=CCc1ccc(OC)c(OC)c1,inactive,
CCOC(=O)n1ccn(C)c1=S,inactive,
C=CC[N+](C)(C)CC=C,inactive,
C[C@]12CC[C@@H]3c4ccc(O)cc4CC[C@H]3[C@@H]1C[C@@H](O)[C@@H]2O,inactive,
